Test results published in PubChem BioAssay (NCATS).
Records with an inconclusive call do not appear. Some structures have more than one record in an assay (separate samples or runs), and their calls can disagree. Calls of active or inactive are those of the source. Unless noted, calls follow the shape of the full dose curve.

tested on: not listed separately; experiment: qHTS for Inhibitors of Plasmodium falciparum (CP250) proliferation (AID 504320; active = well fitted inhibition curve with a large enough effect;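 also: plate controls were DMSO vehicle for no effect and 0.29 µM artemisinin control for full effect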); settings: P. falciparum CP250 in erythrocytes, SYBR Green DNA, 72 h; series mostly up to 6.7 µM; activity change, negative = inhibition: at the top concentration
How it was run: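 Parasite growth measured as SYBR Green DNA fluorescence (ex 485, em 535 nm) after overnight lysis following 72 h culture at 37 °C, 0.3% parasitemia, 2.5% hematocrit. Values normalized against DMSO and 0.29 uM artemisinin controls, with plate-stack correction.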

SMILES	activity change, negative = inhibition	Potency
COC(=O)N[C@H](C(C(=O)OC)=C(C)NCc1ccccc1)c1ccco1	4.31% (inactive)	–
C[C@@H]1CC2=CCCC2[C@]2(O1)C(=O)Nc1cccc(Br)c12 (stereo partly specified)	-2.46% (inactive)	–
C=CCN=C1N[C@@H](c2ccccc2)[C@H](C(=O)OC)[C@@H](C)N1CC	-8.32% (inactive)	–
O=C(Oc1ccccc1)[C@H]1O[C@H]1c1ccccc1	-5.32% (inactive)	–
CC(=O)OC[C@H]1O[C@H](C#Cc2ccccc2)C=C[C@H]1O	6.58% (inactive)	–
CCN1C(=O)NC(c2cccs2)C(C(C)=O)=C1C (stereo unspecified)	2.37% (inactive)	–
C=C(C(C)=O)C(O)c1ccc(Cl)cc1 (stereo unspecified)	2.41% (inactive)	–
CCN1C(=O)N[C@@H](CCc2ccccc2)[C@H](C(C)=O)[C@H]1C	–	inactive
COC(=O)C(C(=O)OC)C1c2ccccc2C=C(C2CC2)N1C(=O)OC (stereo unspecified)	–	inactive
C=CCOC(=O)C(C(C)=O)[C@@H](NC(=O)OC)c1ccc(Cl)cc1 (stereo partly specified)	3.06% (inactive)	–
COC1=C[C@H](C(=O)NCCNC(C)=O)[C@H](C)[C@@H](c2ccccc2)CC1=O	0.0243% (inactive)	–
C=CCOC(=O)C(C(=O)CC)[C@@H](NC(=O)OC)c1ccc(F)cc1 (stereo partly specified)	2.76% (inactive)	–
CCOC(=O)C(c1ccc(OC)c(OC)c1)C1c2ccccc2C=C(C)N1C(=O)OC (stereo unspecified)	–	inactive
COCC1=Cc2cc3c(cc2C(C(C(=O)OC)C(=O)OC)N1C(=O)OC)OCO3 (stereo unspecified)	–	inactive
O=C1[C@@H]2[C@H]3[C@H](O)[C@H](O)CC(=NOC[C@@H](O)COCc4ccco4)[C@H]3CC[C@H]2C(=O)N1C[C@@H]1CCCO1	4.93% (inactive)	–
CCC=CCCC(OC(=O)c1ccc(Br)cc1)C1=CCCCC1=O (stereo unspecified)	4.86% (inactive)	–
C[C@H]1C[C@@H](C)O[C@@]2(C1)C(=O)Nc1ccccc12	–	inactive
C=C(C(C)=O)C(O)c1ccc([N+](=O)[O-])cc1 (stereo unspecified)	1.17% (inactive)	–
C[C@H]1Cc2c(-c3ccccc3)nc3c(c2CO1)CN(C(=O)NCc1ccco1)CC3	–	inactive
C=C(C)C(=O)C=CCCCC=CC(=O)OCC	0.746% (inactive)	–
COc1ccc(O[C@H]2C=C[C@@H](c3ccccc3)O[C@H]2COC(=O)CCC(C)=NO[C@@H](C)c2cc(-c3c(C)cc(C)cc3C)no2)cc1	-2.56% (inactive)	–
COc1cccc2c1[C@H](C=Cc1ccccc1)[C@@H]([C@H](O)CO)OC2	-2.51% (inactive)	–
CC[C@H](C)[C@@H](NC(=O)O[C@@H]1C(=O)c2cc(OC)ccc2O[C@H]1c1ccc(OC)c(Br)c1)C(=O)OC	4.24% (inactive)	–
CCOC(=O)NN=C1C[C@@H](O)[C@@H](O)[C@@H]2[C@H]3C(=O)N(Cc4ccc5c(c4)OCO5)C(=O)[C@@H]3CC[C@@H]12	1.34% (inactive)	–
CN1c2ccccc2[C@@]2(O)C(=O)[C@@]1(C)[C@@H]1c3ccccc3C[C@H]12	2.04% (inactive)	–
COC(=O)C1C[C@@]23C(=NN=C(SC)C2N(C)c2ccc(OC)cc23)N1C(C)=O (stereo partly specified)	3.24% (inactive)	–

molecular target: Atrial natriuretic peptide receptor 1 (Homo sapiens) (UniProt P16066); experiment: Natriuretic polypeptide receptor (hNpr1) antagonism - Pilot CMLD screen (AID 1347052); settings: HEK293 hNpr1 GloSensor cGMP luminescence, ANP-stimulated; series mostly up to 9.22 µM; activity change, negative = inhibition: at the top concentration;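 also: cGMP level read as GloSensor luciferase luminescence after agonist stimulation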; also: potency is read from the fitted curve at half-maximal effect;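 as to activity change, negative = inhibition: HEK293 cells with hNpr1 stimulated by hNppA peptide at 0.1 nM; % is scaled to controls: 0 for no effect and ±100 for the full control effect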
Sequence (P16066 whole entry, looked up): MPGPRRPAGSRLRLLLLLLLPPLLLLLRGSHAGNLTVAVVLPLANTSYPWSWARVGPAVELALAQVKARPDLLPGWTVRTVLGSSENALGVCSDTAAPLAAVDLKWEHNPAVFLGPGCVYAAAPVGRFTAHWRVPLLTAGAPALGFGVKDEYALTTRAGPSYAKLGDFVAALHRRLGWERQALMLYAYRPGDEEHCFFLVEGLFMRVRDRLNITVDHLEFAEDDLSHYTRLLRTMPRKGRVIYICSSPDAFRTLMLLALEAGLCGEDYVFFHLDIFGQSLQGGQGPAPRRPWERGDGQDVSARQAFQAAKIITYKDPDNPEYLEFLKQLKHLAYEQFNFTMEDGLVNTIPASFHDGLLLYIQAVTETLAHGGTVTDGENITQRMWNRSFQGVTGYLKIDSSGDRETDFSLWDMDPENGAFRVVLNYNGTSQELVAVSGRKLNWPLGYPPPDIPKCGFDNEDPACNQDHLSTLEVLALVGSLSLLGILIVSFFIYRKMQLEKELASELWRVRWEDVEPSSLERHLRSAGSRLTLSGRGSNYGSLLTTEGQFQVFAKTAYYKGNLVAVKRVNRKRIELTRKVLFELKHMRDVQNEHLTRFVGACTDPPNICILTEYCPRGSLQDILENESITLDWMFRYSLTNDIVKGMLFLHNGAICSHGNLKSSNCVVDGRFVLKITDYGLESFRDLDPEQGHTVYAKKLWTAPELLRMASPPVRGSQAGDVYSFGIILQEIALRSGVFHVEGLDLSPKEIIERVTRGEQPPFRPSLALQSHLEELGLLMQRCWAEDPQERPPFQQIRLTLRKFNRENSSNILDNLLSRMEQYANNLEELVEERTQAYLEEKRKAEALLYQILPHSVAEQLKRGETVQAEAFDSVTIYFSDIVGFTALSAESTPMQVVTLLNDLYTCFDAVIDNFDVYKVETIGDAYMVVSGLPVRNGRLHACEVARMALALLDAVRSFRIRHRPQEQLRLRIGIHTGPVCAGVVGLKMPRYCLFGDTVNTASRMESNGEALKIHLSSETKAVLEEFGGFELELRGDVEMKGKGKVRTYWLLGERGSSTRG

SMILES	activity change, negative = inhibition	Potency
CCCCC1=CC2=C(c3ccco3)C(=O)C(C)(OC(=O)c3ccc(OC)cc3)C(=O)C2=CN1CC1CC1 (stereo unspecified)	-3.69% (inactive)	–
COC(=O)C[C@H]1c2ccccc2[C@@H]2C(=C[C@@H](C)[C@H]3C(=O)N(O)C(=O)[C@H]32)N1C(=O)OC	5.12% (inactive)	–
C=CCN1C(=O)CC[C@@]23C1=NC(C(=O)OC)=C(C(=O)OC)[C@@H]2N(C)c1ccccc13	-8.32% (inactive)	–
CCN1C(=NCc2cccc(Cl)c2)N[C@@H](CCc2ccccc2)[C@H](C(=O)OC)[C@H]1C	7.02% (inactive)	–
CO[C@H](C1CCCCC1)[C@H](C)C=CCC(=O)OCCCc1ccccc1	-0.56% (inactive)	–
COC(=O)CCCC1=CC2=C(c3ccccc3)C(=O)C(C)(OC(=O)C3CCCC3)C(=O)C2=CN1CCCCO (stereo unspecified)	17.1% (inactive)	–
COC(=O)N[C@H](C(C(=O)OC)=C(C)NCc1ccccc1)c1ccc(Cl)cc1	6.6% (inactive)	–
CC=COC(=O)N[C@@H](c1cccc(C)c1)[C@]1(C(=O)OCC)CCCC1=O	0.221% (inactive)	–
COC[C@H]1O[C@@H](c2c(OC)cc(OC)cc2OC)[C@H](OC)[C@@H](OC)[C@H]1OC	2.98% (inactive)	–
CCCCC1=CC2=C(c3ccco3)C(=O)C(C)(OC(=O)c3ccc(OC)cc3)C(=O)C2=CN1CCN1CCOCC1 (stereo unspecified)	-1.19% (inactive)	–
COCCN1C(=O)NC(c2cccc(F)c2)C(C(C)=O)=C1C (stereo unspecified)	0.631% (inactive)	–
COC(=O)[C@H]1O[C@@H](c2cc(OC)c(C)c(OC)c2O)[C@H](C)[C@@H](O)[C@@H]1C	-3.85% (inactive)	–
C=C(C)C(O)C=CC=Cc1ccccc1 (stereo unspecified)	1.5% (inactive)	–
COC(=O)[C@H]1[C@@H](c2ccccc2)NC(=O)N(Cc2ccccc2)[C@@H]1C	-1.68% (inactive)	–
COC(=O)N[C@H](C(C(=O)OC)=C(C)NCc1ccccc1)c1ccco1	0.116% (inactive)	–
C[C@@H]1CC2=CCCC2[C@]2(O1)C(=O)Nc1cccc(Br)c12 (stereo partly specified)	-0.389% (inactive)	–
C=CCN=C1N[C@@H](c2ccccc2)[C@H](C(=O)OC)[C@@H](C)N1CC	-6.73% (inactive)	–
O=C(Oc1ccccc1)[C@H]1O[C@H]1c1ccccc1	-5.16% (inactive)	–
CC(=O)OC[C@H]1O[C@H](C#Cc2ccccc2)C=C[C@H]1O	-1.28% (inactive)	–
CCN1C(=O)NC(c2cccs2)C(C(C)=O)=C1C (stereo unspecified)	7.67% (inactive)	–

SMILES	activity change, negative = inhibition	Potency
C=C(C(C)=O)C(O)c1ccc(Cl)cc1 (stereo unspecified)	-15% (inactive)	–
CCN1C(=O)N[C@@H](CCc2ccccc2)[C@H](C(C)=O)[C@H]1C	-0.348% (inactive)	–
COC(=O)C(C(=O)OC)C1c2ccccc2C=C(C2CC2)N1C(=O)OC (stereo unspecified)	–	531 nM (active) and inactive
C=CCOC(=O)C(C(C)=O)[C@@H](NC(=O)OC)c1ccc(Cl)cc1 (stereo partly specified)	-5.48% (inactive)	–
COC1=C[C@H](C(=O)NCCNC(C)=O)[C@H](C)[C@@H](c2ccccc2)CC1=O	10.6% (inactive)	–
C=CCOC(=O)C(C(=O)CC)[C@@H](NC(=O)OC)c1ccc(F)cc1 (stereo partly specified)	-1.78% (inactive)	–
CCOC(=O)C(c1ccc(OC)c(OC)c1)C1c2ccccc2C=C(C)N1C(=O)OC (stereo unspecified)	-15% (inactive)	–
COCC1=Cc2cc3c(cc2C(C(C(=O)OC)C(=O)OC)N1C(=O)OC)OCO3 (stereo unspecified)	–	inactive
O=C1[C@@H]2[C@H]3[C@H](O)[C@H](O)CC(=NOC[C@@H](O)COCc4ccco4)[C@H]3CC[C@H]2C(=O)N1C[C@@H]1CCCO1	5.14% (inactive)	–
CCC=CCCC(OC(=O)c1ccc(Br)cc1)C1=CCCCC1=O (stereo unspecified)	-14.9% (inactive)	–
C[C@H]1C[C@@H](C)O[C@@]2(C1)C(=O)Nc1ccccc12	–	inactive
C=C(C(C)=O)C(O)c1ccc([N+](=O)[O-])cc1 (stereo unspecified)	–	1.88 µM (active)
C[C@H]1Cc2c(-c3ccccc3)nc3c(c2CO1)CN(C(=O)NCc1ccco1)CC3	7.63% (inactive)	–
C=C(C)C(=O)C=CCCCC=CC(=O)OCC	-1.89% (inactive)	–
COc1ccc(O[C@H]2C=C[C@@H](c3ccccc3)O[C@H]2COC(=O)CCC(C)=NO[C@@H](C)c2cc(-c3c(C)cc(C)cc3C)no2)cc1	-5.54% (inactive)	–
COc1cccc2c1[C@H](C=Cc1ccccc1)[C@@H]([C@H](O)CO)OC2	0.896% (inactive)	–
CC[C@H](C)[C@@H](NC(=O)O[C@@H]1C(=O)c2cc(OC)ccc2O[C@H]1c1ccc(OC)c(Br)c1)C(=O)OC	1.58% (inactive)	–
CCOC(=O)NN=C1C[C@@H](O)[C@@H](O)[C@@H]2[C@H]3C(=O)N(Cc4ccc5c(c4)OCO5)C(=O)[C@@H]3CC[C@@H]12	9.29% (inactive)	–
CN1c2ccccc2[C@@]2(O)C(=O)[C@@]1(C)[C@@H]1c3ccccc3C[C@H]12	-10% (inactive)	–
COC(=O)C1C[C@@]23C(=NN=C(SC)C2N(C)c2ccc(OC)cc23)N1C(C)=O (stereo partly specified)	2.67% (inactive)	–
